Molecules are shown by their SMILES. Hit rate of the full screen: of about 96,000 compounds, about 20,000 (21%) were called active. A selection follows. Unmarked numbers belong to inactive results.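 The calls were made as follows: active = CYP2C19 inhibition above a set limit at 5 µM in the primary screen (cut at about 50% in these data); inactive = the rest.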

Chain of Cytochrome P450 2C19 (Homo sapiens) (P33261 whole entry, looked up): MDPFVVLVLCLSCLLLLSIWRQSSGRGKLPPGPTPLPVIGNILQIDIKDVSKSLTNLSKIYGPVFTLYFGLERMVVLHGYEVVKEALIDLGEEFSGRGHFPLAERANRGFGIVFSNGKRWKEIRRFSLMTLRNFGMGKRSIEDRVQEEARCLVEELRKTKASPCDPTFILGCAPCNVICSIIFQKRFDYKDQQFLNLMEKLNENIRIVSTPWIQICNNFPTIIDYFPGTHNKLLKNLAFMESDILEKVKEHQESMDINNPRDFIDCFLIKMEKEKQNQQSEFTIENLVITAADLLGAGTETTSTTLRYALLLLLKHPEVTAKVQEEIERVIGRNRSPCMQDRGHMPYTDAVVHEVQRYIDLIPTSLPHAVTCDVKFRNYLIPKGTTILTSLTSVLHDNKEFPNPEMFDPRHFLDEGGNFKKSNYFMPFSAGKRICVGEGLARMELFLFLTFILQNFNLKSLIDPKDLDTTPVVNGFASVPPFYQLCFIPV

The assay addresses Cytochrome P450 2C19 (Homo sapiens) (UniProt P33261). As to the kind of experiment: blockers of cytochrome P450 2C19 activity – biochemical, luminescence, ADME assay, primary screen (AID 778).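 Also: plate controls were negative control wells for no effect and 2.5 mM tranylcypromine positive control for full effect.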 To be noted: CYP2C19 Supersomes, luciferin-H EGE luminescence, 30 min; at 5 µM; hits give high values.
One may read the inhibition as the change of the read-out against control, counted positive when it falls. In the case of `COc1cccc(C2/C(=C(/O)c3ccncc3)C(=O)C(=O)N2CCCN(C)C)c1` (centres undefined), the inhibition was -12.6%.

For the molecule `O=C(CCCn1c(=O)oc2ccccc21)Nc1cccnc1`, the inhibition was 24.5%.

For `Cc1ccn2cc(C(=O)NC3CCN(Cc4ccccc4)CC3)nc2c1`, the inhibition is 11.4%.

With `CCN(CC)c1ccc(C(=O)OCC(=O)c2ccco2)cc1`, the inhibition was 8.1%.

Take `CCOC(=O)c1sc(N(Cc2ccccc2)C(=O)CN2C(=O)CN(C)C2=O)nc1C`: the inhibition was 14.5%.

For `O=C(COC(=O)c1ccccc1C(=O)c1ccccc1)c1ccco1`, the inhibition is 84.4% (active).

As for `CCOC(=O)CSc1ncc(-c2cccc(Cl)c2)cn1`, the inhibition was 11.1%.

In the case of `Cc1occc1C(=O)Nc1cccc(Cn2cccn2)c1`, the inhibition was 57% (active).

Regarding `Cc1cc(C(F)(F)F)c(C#N)c(SCC(=O)NC2CC2)n1`, the inhibition was 13.5%.

On to `COc1ccc(N2CCN(CCNC(=O)c3nnc(Cc4c(F)cccc4Cl)o3)CC2)cc1`, for which the inhibition is 77.3% (active).

Take `CC(Sc1nncn1C)C(=O)Nc1ccccc1-c1ccccc1` (centres undefined): the inhibition is 9.5%.

`CCCOc1ccc2c3c(c(=O)oc2c1OCCC)CCC3`: the inhibition was 49.9%.

Turning to `c1ccc2c(-c3nn4nnnc4c4ccccc34)cccc2c1`, the inhibition was 78.9% (active).

With `O=C(CCCN1C(=O)c2cccc3cccc(c23)C1=O)N1CCN(Cc2ccc3c(c2)OCO3)CC1`, the inhibition was 78.8% (active).

As for `CCOc1cccc(SCc2noc(C(=O)NC(C)C)c2C(=O)O)c1`, the inhibition was 8.8%.

On to `O=C(O)CCN=C1CCc2ccccc2N1`, for which the inhibition is 0.2%.

For `O=C(Nc1ccn(Cc2ccc(F)cc2)n1)c1ccncc1`, the inhibition was 97.8% (active).

On to `O=C(CCS(=O)(=O)c1cccc2nonc12)NCCc1ccccc1Cl`, for which the inhibition is 75% (active).

As to `Cc1ccc(-n2nc3c(c2NC(=O)CCC2CCCCC2)CS(=O)C3)cc1` (centres undefined), the inhibition is 80.4% (active).

As to `CC(C)[C@H](NC(=O)Nc1ccc(S(N)(=O)=O)cc1)C(=O)O`, the inhibition was -1.3%.

Turning to `Cc1ccc(S(=O)(=O)NCC(=O)N2CCN(c3ccccn3)CC2)cc1`, the inhibition is -1.8%.

On to `Cc1ccc(S(=O)(=O)Nc2ccccc2CNc2c(C)n(C)n(-c3ccccc3)c2=O)cc1`, for which the inhibition is 95.6% (active).

For the molecule `CCCS(=O)(=O)N1CCC(C(=O)NCCCN(C)Cc2ccccc2)CC1`, the inhibition was 6.8%.

Take `N#CCSc1nc2ccccc2c(=O)n1-c1ccccc1`: the inhibition is 13.3%.

For `COC(=O)c1cc(Cl)c(NC(=O)c2ccco2)cc1OC`, the inhibition was 9.4%.

With `O=C(Nc1ccc(Cl)cn1)Nc1cccs1`, the inhibition was 31.4%.

On to `O=C(NCCCN1CCN(C2CCCCC2)CC1)Nc1ccccc1C(F)(F)F`, for which the inhibition is -6.6%.

With `CCCC(=O)Nc1c(O)c2ccccc2[nH]c1=O`, the inhibition is -8.7%.

With `Cc1cc2c(c(=O)n1Cc1ccco1)C(c1ccccc1)C(C#N)=C(N)O2` (centres undefined), the inhibition was 21.9%.

As to `Cc1[nH]c2ccc(S(N)(=O)=O)cc2c1C`, the inhibition was 13%.

In the case of `COc1ccc(CNC(=O)C2CCC(CNc3c(N4CCOCC4)c(=O)c3=O)CC2)cc1` (centres undefined), the inhibition was -12.8%.

For `Cc1csc2ncc(C(=O)N(Cc3ccccc3)c3ccccn3)c(=O)n12`, the inhibition was 0.8%.

For `CCCC(C)C(=O)Nc1ccc(NC(C)=O)cc1` (centres undefined), the inhibition was -6.8%.

Consider `Cc1nc(SC(C)C)[nH]c(=O)c1Cc1ccccc1`, for which the inhibition was 38.8%.

On to `CSC1=N/C(=C\c2ccc3c(c2)OCO3)C(=O)S1`, for which the inhibition was 0.4%.

As to `CCCC(=O)Nc1ccc2c(c1)nc1n2CCSC1`, the inhibition was -2.8%.

As to `COc1ccc(S(=O)(=O)Nc2ccc3oc(C)c(C(C)=O)c3c2)cc1`, the inhibition is 67.4% (active).

Turning to `C/C(=N\NC(=O)c1ccccc1C)c1ccc(N2CCOCC2)cc1`, the inhibition is 3.2%.

Regarding `COc1ccccc1NC(=O)c1ccc(C)s1`, the inhibition is 36.8%.

Regarding `O=c1c(F)cn(C2CCCO2)c(=O)n1Cc1ccccc1Cl` (centres undefined), the inhibition is 36.8%.

Take `Cc1ccc(S(=O)(=O)N2CCOCC2)cc1C(=O)NCc1ccc(F)cc1`: the inhibition was 15.3%.

Consider `O=C(CN1CCOCC1)Nc1cc(Cl)ccc1Cl`, for which the inhibition was 48.8%.

For `CCC(C)(C)n1nnnc1C(c1cccs1)N1CCN(c2nc3ccccc3s2)CC1` (centres undefined), the inhibition is 49.9%.

As to `N#C/C=C\Oc1ccc(Cl)cc1N`, the inhibition is -2.6%.

As for `Cc1nnc(SCC(=O)N2CCc3ccccc32)n1-c1ccccc1`, the inhibition is 3.9%.

On to `Cc1ccccc1C(=O)NCCN=C1NS(=O)(=O)c2ccccc21`, for which the inhibition was 11.7%.

For `NC(=O)COc1ccc(/C=N/NC(=O)C2CCCN2S(=O)(=O)c2ccc(Cl)cc2)cc1` (centres undefined), the inhibition was 19.2%.

For the molecule `COc1ccc(S(=O)(=O)N2CCC(C(=O)N3CCOCC3)CC2)cc1OC`, the inhibition was 7.3%.

As for `Cc1cc(NC(=O)CS(=O)(=O)c2cn(C)c3ccccc23)no1`, the inhibition is 27.3%.

`O=C(C1CCCO1)N(Cc1ccccc1)c1ccccc1` (centres undefined): the inhibition is 0%.

For `COc1cc(Cl)c(C)cc1NC(=O)CSc1nnc(-c2ccco2)n1CC(C)C`, the inhibition was 96.1% (active).

For `COc1ccccc1C(=O)NN1C(=O)C2C3C=CC(O3)C2C1=O` (centres undefined), the inhibition was -6.1%.

`O=C1CSC(=O)N1CCOCCN1C(=O)CSC1=O`: the inhibition is 15.9%.

As for `S=C(NCCC1=CCCCC1)Nc1ccccc1`, the inhibition was 46.9%.

As for `Cc1ccc(C(=O)OC2=CC(=O)CC(C)(C)C2)cc1`, the inhibition was 36.6%.

With `CCc1c(C)c2c(C)[nH]nc2oc1=O`, the inhibition is 34%.

Regarding `CCOC(=O)c1cc2c(n(-c3ccc(C)cc3)c1=O)CCCC2=O`, the inhibition was 5.6%.

Take `CCN1C(=O)CS/C1=N\c1nccs1`: the inhibition was 19%.

Take `CC(CNC(=O)c1ccc(Br)o1)NC(=O)c1ccc(Br)o1` (centres undefined): the inhibition is 10.7%.

For the molecule `O=C1c2ccccc2C(=O)N1c1ccccc1S(=O)C(F)(F)F` (centres undefined), the inhibition is 6.6%.

For `Cc1ccc(Cn2nnc3c(=O)n(CC(=O)N4CCCCC4)cnc32)cc1`, the inhibition is 34%.

Take `CCOc1ccc(Nc2nc(Cc3nnc(SCC(=O)NC4CCCC4)n3C)cs2)cc1`: the inhibition is 53.4% (active).

In the case of `COc1ccc(S(=O)(=O)Nc2ccc(F)cc2)c(C)c1C`, the inhibition is 94.9% (active).

Regarding `O=C(Nc1cnn(Cc2ccc(Cl)cc2)c1)C1CCCC1`, the inhibition was 84.8% (active).

For the origin of these results see PubChem BioAssay AID778 (Sanford-Burnham Center for Chemical Genomics, 2007).
